Experimental data reported in PubChem BioAssay (EPA / NIEHS).
Inconclusive results are not listed. The source made the active and inactive calls. How the source made its calls, unless noted: active means hit-call score of the fitted dose curve at least 0.9, where 1 is the maximum; inconclusive means response in the unintended direction; inactive means score below 0.9.

Experiments:
[1] = biological target: Cellular tumor antigen p53 (Homo sapiens) (UniProt P04637); test: TOX21_p53_BLA_p2_ratio: Tox21 HCT-116 p53 Agonism Beta-lactamase Assay, Ratio, Phase 2 (AID 2283592)
Sequence of Cellular tumor antigen p53 (Homo sapiens) (P04637 whole entry, looked up): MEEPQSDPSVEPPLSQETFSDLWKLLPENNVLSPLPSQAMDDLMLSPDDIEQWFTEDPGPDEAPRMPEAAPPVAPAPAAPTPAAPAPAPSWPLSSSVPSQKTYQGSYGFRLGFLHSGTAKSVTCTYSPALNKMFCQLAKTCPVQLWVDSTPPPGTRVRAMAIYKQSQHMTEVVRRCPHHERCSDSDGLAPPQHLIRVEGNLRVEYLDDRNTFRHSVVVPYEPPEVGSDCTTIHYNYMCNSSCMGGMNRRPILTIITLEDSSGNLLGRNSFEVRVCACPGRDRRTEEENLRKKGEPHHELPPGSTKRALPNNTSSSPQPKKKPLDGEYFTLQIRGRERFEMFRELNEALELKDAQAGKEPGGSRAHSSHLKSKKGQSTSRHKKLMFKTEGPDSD
Summary of the method: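 In this cell-based reporter format, HCT116 cells were dosed with chemicals delivered from DMSO by 217-fold dilution and incubated 16 h at 37C. Emission at 460 and 530 nm after 2 h CCF4-AM loading provided the ratio, fitted upward versus DMSO.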

[2] = biological target: Cellular tumor antigen p53 (Homo sapiens) (UniProt P04637); test: TOX21_p53_BLA_p3_ratio: Tox21 HCT-116 p53 Agonism Beta-lactamase Assay, Ratio, Phase 3 (AID 2283596)
Summary of the method: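 HCT116 p53-bla cells (4000/well) given compound in DMSO (217-fold dilution) after 5 h, incubated 16 h at 37C. CCF4-AM substrate 2 h at room temperature; 460/530 nm emission ratio, gain fitted against DMSO.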

[3] = TOX21_p53_BLA_p5_viability: Viability Assessment in the Tox21 HCT-116 p53 Agonism Beta-lactamase Assay, Phase 5 (AID 2283600)
Summary of the method: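 Compounds, pinned from DMSO at 217-fold dilution, were left on the cells for 16 h. The viability endpoint was ATP content measured by CellTiter-Glo luminescence, where falling signal reflects cytotoxicity.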

[4] = biological target: Cellular tumor antigen p53 (Homo sapiens) (UniProt P04637); test: TOX21_p53_BLA_p4_ratio: Tox21 HCT-116 p53 Agonism Beta-lactamase Assay, Ratio, Phase 4 (AID 2283601)
Summary of the method: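 HCT116 cells carrying an inducible beta-lactamase reporter were plated at 4000 cells/well, rested 5 h, then exposed to compounds in DMSO (217-fold dilution) for 16 h at 37C. CCF4-AM substrate was loaded 2 h at room temperature; 460/530 nm emission ratio scored gain-of-signal versus DMSO.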

[5] = CCTE_Harrill_HTTr_Viability_MCF7: CCTE's 6-hour Cell Viability Assessment for the High-Throughput Transcriptomics (HTTr) Platform, in MCF-7 cells cultured in DMEM + 10% fetal bovine serum, Harrill Lab (AID 2284010; active means hit-call score of the fitted dose curve at least 0.9, where 1 is the maximum; inactive means score below 0.9)
Summary of the method: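 Cells were dosed with chemicals in an eight-point dilution series, imaged 6 hours later for propidium iodide uptake, and the endpoint was analyzed by bidirectional fitting against DMSO as negative control.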

[6] = CCTE_Harrill_HTTr_Apoptosis_MCF7: CCTE's 6-hour Apoptosis Assessment for the High-Throughput Transcriptomics (HTTr) Platform, in MCF-7 cells cultured in DMEM + 10% fetal bovine serum, Harrill Lab (AID 2284011; active means hit-call score of the fitted dose curve at least 0.9, where 1 is the maximum; inactive means score below 0.9)
Summary of the method: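 Read-out: CellEvent Caspase 3/7 Green signal by high content imaging, gain-of-signal indicating apoptosis. MCF-7 cells, DMEM + 10% FBS, eight-point dilution series, 6 h exposure. Curves fitted bidirectionally relative to DMSO negative control.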

[7] = CCTE_Harrill_HTTr_CellCount_MCF7: CCTE's Cell Proliferation Assessment for the High-Throughput Transcriptomics (HTTr) Platform, Harrill Lab (AID 2284012);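 further: count of Hoechst-stained nuclei per well by high-content imaging in MCF-7 cells; cells exposed to compound for six hours; intended direction is loss of nuclei count meaning fewer cells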
Summary of the method: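 Chemicals in eight-point dilution series are added to MCF-7 cells for six hours, nuclei are stained with Hoechst and imaged, and per-well nuclei counts are fitted in both directions relative to DMSO controls.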

[8] = TOX21_p53_BLA_p4_viability: Viability Assessment in the Tox21 HCT-116 p53 Agonism Beta-lactamase Assay, Phase 4 (AID 2283597);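 further: hits lower the luminescence signal meaning cytotoxicity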
Summary of the method: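 We seeded HCT116 p53 reporter cells at 4000/well and waited 5 h. We then added compounds in DMSO at a 217-fold dilution and incubated for 16 h. Viability was read as CellTiter-Glo luminescence after 30 min at RT.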

[9] = biological target: Cellular tumor antigen p53 (Homo sapiens) (UniProt P04637); test: TOX21_p53_BLA_p5_ratio: Tox21 HCT-116 p53 Agonism Beta-lactamase Assay, Ratio, Phase 5 (AID 2283599)
Summary of the method: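 HCT-116 cells carrying a p53-inducible beta-lactamase reporter were seeded at 4000 cells/well and dosed after 5 h with compound in DMSO (217-fold dilution). After 16 h at 37C, CCF4-AM substrate was added for 2 h, and the 460/530 nm emission ratio was scored as gain-of-signal versus DMSO.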

THRB (gene 7068) = THRB (gene 7068) (UniProt P10828); test: TOX21_TRB_BLA_Antagonist_Followup_ratio: Tox21 Thyroid Hormone Receptor beta Antagonism Beta-lactamase (BLA) Follow-Up Assay, Ratio (AID 2283958)
Sequence of THRB (gene 7068) (P10828 whole entry, looked up, the tested form may be a part): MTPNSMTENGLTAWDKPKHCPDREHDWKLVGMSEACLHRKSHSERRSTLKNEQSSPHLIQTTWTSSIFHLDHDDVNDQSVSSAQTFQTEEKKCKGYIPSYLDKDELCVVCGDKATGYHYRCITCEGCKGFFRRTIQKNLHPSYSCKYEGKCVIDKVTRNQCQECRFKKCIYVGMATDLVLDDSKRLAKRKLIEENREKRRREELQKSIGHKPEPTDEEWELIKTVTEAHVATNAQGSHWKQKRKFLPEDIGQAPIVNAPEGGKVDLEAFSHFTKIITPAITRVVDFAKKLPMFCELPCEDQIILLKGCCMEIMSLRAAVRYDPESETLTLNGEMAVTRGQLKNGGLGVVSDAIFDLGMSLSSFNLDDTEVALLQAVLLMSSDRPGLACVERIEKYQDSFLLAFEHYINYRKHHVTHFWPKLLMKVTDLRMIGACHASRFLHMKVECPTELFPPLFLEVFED
Summary of the method: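 HEK293T TRb-bla (GAL4 DBD + hTRβ LBD), 2% cs-FBS phenol red-free DMEM, 5 h attach; cpds 11-pt triplicate, 18 h 37C; CCF4-AM 2 h RT; 460/530 ratio vs DMSO; CellTiter-Glo viability same wells.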

[10] = TOX21_TRB_BLA_Antagonist_Followup_viability: Viability Assessment in the Tox21 Thyroid Hormone Receptor beta Antagonism Beta-lactamase (BLA) Follow-Up Assay (AID 2283961)
Summary of the method: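 Viability read as CellTiter-Glo ATP luminescence (loss of signal = cytotoxicity) in the same plates as the TRβ-bla readout. TRβ-LBD/GAL4 UAS-bla HEK293T cells were exposed to compounds, 11 concentrations in triplicate, for 18 h at 37C/5% CO2.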

[11] = biological target: Retinoic acid receptor RXR-alpha (Homo sapiens) (UniProt P19793); test: TOX21_TR_RXR_BLA_Antagonist_Followup_ratio: Tox21 Thyroid Hormone Receptor beta Retinoid X Receptor alpha (RXRa) Antagonism Beta-lactamase (BLA) Follow-Up Assay, Ratio (AID 2283972)
Sequence of Retinoic acid receptor RXR-alpha (Homo sapiens) (P19793 whole entry, looked up, the tested form may be a part): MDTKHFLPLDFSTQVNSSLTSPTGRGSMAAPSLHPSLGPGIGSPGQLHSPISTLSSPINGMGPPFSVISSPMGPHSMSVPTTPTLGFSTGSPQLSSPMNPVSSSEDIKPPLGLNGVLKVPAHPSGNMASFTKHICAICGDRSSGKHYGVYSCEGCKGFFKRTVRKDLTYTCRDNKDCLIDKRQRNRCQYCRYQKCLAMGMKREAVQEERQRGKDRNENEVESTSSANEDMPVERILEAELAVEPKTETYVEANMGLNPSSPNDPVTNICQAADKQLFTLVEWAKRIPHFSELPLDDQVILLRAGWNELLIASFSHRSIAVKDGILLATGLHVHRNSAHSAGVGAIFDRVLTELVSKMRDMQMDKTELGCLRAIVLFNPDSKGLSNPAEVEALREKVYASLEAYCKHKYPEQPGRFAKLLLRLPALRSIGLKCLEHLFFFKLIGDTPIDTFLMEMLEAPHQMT
Summary of the method: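 Beta-lactamase reporter readout as cleaved/uncleaved substrate ratio (460:530 nm) after 2 h substrate loading at room temperature. GAL4-RXRa bla HEK293T cells were exposed 16 h at 37C to 11-point compound series; loss of signal scored against DMSO baseline.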

[12] = TOX21_TR_RXR_BLA_Antagonist_Followup_viability: Viability Assessment in the Tox21 Thyroid Hormone Receptor beta Retinoid X Receptor alpha (RXRa) Antagonism Beta-lactamase (BLA) Follow-Up Assay (AID 2283979)
Summary of the method: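 RXRa-UAS-bla HEK293T cells seeded 2,500/well in phenol red-free DMEM with 2% charcoal-stripped FBS, attached 5 h, then exposed to compounds at 11 concentrations in triplicate for 16 h at 37C/5% CO2. Viability read by CellTiter-Glo ATP luminescence; bidirectional fit versus DMSO.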

PGR (gene 5241) [13] = biological target: PGR (gene 5241) (UniProt P06401); test: TOX21_PR_BLA_Followup_Antagonist_ratio: Tox21 HEK293 Progesterone Receptor (PR) Antagonism Beta-lactamase Follow-Up Assay, Ratio (AID 2283934)
Sequence of PGR (gene 5241) (P06401 whole entry, looked up): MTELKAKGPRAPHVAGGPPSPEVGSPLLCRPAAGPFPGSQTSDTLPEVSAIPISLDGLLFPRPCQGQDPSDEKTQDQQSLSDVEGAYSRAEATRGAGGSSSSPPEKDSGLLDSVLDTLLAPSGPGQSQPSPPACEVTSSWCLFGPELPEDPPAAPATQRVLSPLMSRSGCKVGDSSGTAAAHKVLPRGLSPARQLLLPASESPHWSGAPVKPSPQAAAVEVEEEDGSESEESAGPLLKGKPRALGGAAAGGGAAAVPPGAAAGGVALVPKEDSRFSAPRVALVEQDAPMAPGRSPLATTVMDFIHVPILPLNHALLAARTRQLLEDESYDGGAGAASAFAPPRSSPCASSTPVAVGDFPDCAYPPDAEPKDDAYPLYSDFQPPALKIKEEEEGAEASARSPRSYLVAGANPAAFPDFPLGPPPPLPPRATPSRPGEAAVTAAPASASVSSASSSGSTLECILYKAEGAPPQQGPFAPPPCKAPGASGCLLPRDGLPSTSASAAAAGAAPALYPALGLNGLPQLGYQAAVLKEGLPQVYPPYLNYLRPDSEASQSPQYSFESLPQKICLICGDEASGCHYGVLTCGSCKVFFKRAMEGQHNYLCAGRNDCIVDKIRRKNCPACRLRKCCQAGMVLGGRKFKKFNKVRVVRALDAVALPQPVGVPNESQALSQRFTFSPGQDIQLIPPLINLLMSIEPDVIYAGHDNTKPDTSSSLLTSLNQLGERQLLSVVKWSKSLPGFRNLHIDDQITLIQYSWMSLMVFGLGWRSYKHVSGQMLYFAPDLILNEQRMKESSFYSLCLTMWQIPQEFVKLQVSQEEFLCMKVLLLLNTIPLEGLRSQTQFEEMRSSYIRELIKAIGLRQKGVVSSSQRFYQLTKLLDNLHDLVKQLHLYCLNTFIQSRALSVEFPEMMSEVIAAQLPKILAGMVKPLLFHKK
Summary of the method: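 HEK293T PR-UAS-bla, 2% CS-FBS; 6 hr plating, then cpd + R5020 (1 nM final), 16 hr 37C/5% CO2. B/G FRET substrate 2 h RT. Ratio ch2/ch1 vs DMSO; CellTiter-Glo viability multiplexed, autofluorescence checked.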

[14] = TOX21_PR_BLA_Followup_Agonist_viability: Viability Assessment in the Tox21 HEK293 Progesterone Receptor (PR) Agonism Beta-lactamase Follow-Up Assay (AID 2283935);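 further: signal loss means lower viability so actives are cytotoxic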
Summary of the method: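 HEK293T PR-UAS-bla, 3,000 cells/well, 2% CS-FBS; 6 hr pre-incubation; cpd in DMSO, 16 hr 37C; LiveBLAzer 2 hr RT, then CellTiter-Glo 30 min RT, luminescence. Decrease = lost viability.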

PGR (gene 5241) [15] = biological target: PGR (gene 5241) (UniProt P06401); test: TOX21_PR_LUC_Followup_Antagonist: Tox21 HEK293 Progesterone Receptor (PR) Antagonism Luciferase Follow-Up Assay (AID 2283938);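 further: curve fitted upward as signal gain over DMSO baseline despite antagonist label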
Summary of the method: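 Luminescence from ONE-Glo reagent, measured after 30 min at room temperature, served as readout. Cells (HEK293 carrying PR-A-luc) had been treated 16 h at 37C with DMSO-dissolved compounds. Activity was fitted against DMSO controls.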

[16] = TOX21_PR_LUC_Followup_Antagonist_viability: Viability Assessment in the Tox21 HEK293 Progesterone Receptor (PR) Antagonism Luciferase Follow-Up Assay (AID 2283940)
Summary of the method: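 Multiplexed viability counter-screen: after 5 days in charcoal-stripped-FBS medium, HEK293-PR-A-luc cells are plated, pinned with DMSO-dissolved compounds for 16 h at 37C, and ATP content is quantified luminescently via CellTiter-Glo.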

[17] = UKN5_HCS_SBAD2_cell_viability: Viability Assessment in the University of Konstanz (UKN) Leist Lab Neurite Outgrowth Assay in human iPSC-derived immature Dorsal Root Ganglia Neurons (UKN5) (AID 2284056; active means hit-call score of the fitted dose curve at least 0.9, where 1 is the maximum; inactive means score below 0.9)
Summary of the method: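 iPSC-derived immature peripheral neurons (SBAD2) seeded on Matrigel with CHIR99021, SU5402 and DAPT, dosed 1 h later for 24 h. Viability from Hoechst H-33342 and calcein-AM live staining, high-content imaging; bidirectional fit versus DMSO.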

[18] = UKN5_HCS_SBAD2_neurite_outgrowth: University of Konstanz (UKN) Leist Lab Neurite Outgrowth Assay in human iPSC-derived immature Dorsal Root Ganglia Neurons (UKN5) (AID 2284070; active means hit-call score of the fitted dose curve at least 0.9, where 1 is the maximum; inactive means score below 0.9); conditions: actives raise or lower the signal
Summary of the method: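 Read-out: calcein-AM-stained neurite area by high-content imaging, Hoechst H-33342 for viability, after 24 h exposure of iPSC-derived immature dorsal root ganglia neurons. Activity fitted in both directions relative to DMSO baseline.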

[19] = UKN2_HCS_IMR90_neural_migration: University of Konstanz (UKN) Leist Lab Neural Crest Cell Migration Assay in human induced IMR90 Pluripotent Stem Cells (UKN2) (AID 2284204; active means hit-call score of the fitted dose curve at least 0.9, where 1 is the maximum; inactive means score below 0.9); conditions: actives raise or lower the signal
Summary of the method: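 iPSC-derived IMR90 neural crest cells on PLO/laminin/fibronectin were seeded around silicone stoppers; after stopper removal, migration in N2-S medium with EGF and FGF ran 24 h before 24 h chemical exposure. Calcein-AM/Hoechst high-content imaging; bidirectional fit versus DMSO.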

[20] = UKN4_HCS_LUHMES_neurite_outgrowth: University of Konstanz (UKN) Leist Lab Neurite Outgrowth Assay in human LUHMES cells (UKN4) (AID 2284206; active means hit-call score of the fitted dose curve at least 0.9, where 1 is the maximum; inactive means score below 0.9); conditions: actives raise or lower the signal
Summary of the method: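 Day 0 switch to differentiation medium; day 2 replate (30000 cells/well) without cAMP and GDNF; compounds added 30 min–2 h later. At 23.5 h, 30 min calcein-AM/H-33342 live stain, then imaging.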

[21] = UKN4_HCS_LUHMES_cell_viability: Viability Assessment in the University of Konstanz (UKN) Leist Lab Neurite Outgrowth Assay in human LUHMES cells (UKN4) (AID 2284232; active means hit-call score of the fitted dose curve at least 0.9, where 1 is the maximum; inactive means score below 0.9)
Summary of the method: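 Fluorescence intensity from high-content imaging of Hoechst H-33342/calcein-AM-stained cells served as the viability read-out. Human LUHMES precursors were differentiated 2 days, replated and treated 24 h; curves were fitted bidirectionally against DMSO.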

[22] = UKN2_HCS_IMR90_cell_viability: Viability Assessment in the University of Konstanz (UKN) Leist Lab Neural Crest Cell Migration Assay in human induced IMR90 Pluripotent Stem Cells (UKN2) (AID 2284233; active means hit-call score of the fitted dose curve at least 0.9, where 1 is the maximum; inactive means score below 0.9;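 further: viability of neural crest cells differentiated from IMR90 iPSC measured by calcein-AM fluorescence imaging; cells exposed to compound for 24 h after a 24 h migration phase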)
Summary of the method: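 iPSC-derived (IMR90) neural crest cells seeded around silicone stoppers on PLO/laminin/fibronectin; after 24 h migration in N2-S with EGF/FGF, chemical added for 24 h. Calcein-AM/Hoechst stained 30 min, high-content imaged; bidirectional fit versus DMSO.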

Measured: outcome

CCCN(CCC)CCc1c[nH]c2ccccc12
inactive: [1] | [2] | [3] | [4]

COc1cccc([C@@]2(O)CCCC[C@@H]2CN(C)C)c1
inactive: [1] | [2] | [4] | [5] | [6] | [7]

O=C1CN(O)C(c2ccccc2)=c2cc(Cl)ccc2=N1
inactive: [1] | [8] | [3] | [4]

O=C1OC2(c3cc(Br)c(O)cc3Oc3c2cc(Br)c(O)[c]3[Hg])c2ccccc21 (centres undefined)
inactive: [1] | [8] | [9] | [4] | THRB (gene 7068) | [10] | [11] | [12]

CCN(CCO)CCn1c(Cc2ccccc2)nc2c1c(=O)n(C)c(=O)n2C
inactive: [1] | [8] | [9]

CN(C)c1ccc(N(C)C)cc1
inactive: [1] | [8] | [4]

CN1c2ccccc2C(NCCCCCCC(=O)O)c2ccc(Cl)cc2S1(=O)=O (centres undefined)
inactive: [1] | [2] | [4]

O=Cc1ccc(Cl)cc1Cl
inactive: [1] | [2] | [3] | [4]

C[C@]12C=CC(=O)C=C1CC[C@@H]1[C@@H]2CC[C@@]2(C)[C@H]1CC[C@]2(C)O
inactive: [1] | [2] | [9] | [4] | PGR (gene 5241) [13] | [14] | PGR (gene 5241) [15] | [16]

CN[C@@H](C)Cc1ccccc1
inactive: [1] | [8] | [17] | [18] | [19] | [20] | [21] | [22]

NNC(=O)c1cccnc1
inactive: [1] | [8] | [9] | [4]

O=C1OC(c2ccc(O)c(S(=O)(=O)O)c2)(c2ccc(O)c(S(=O)(=O)O)c2)c2c(Br)c(Br)c(Br)c(Br)c21
inactive: [1] | [2] | [3] | [4]
